Data reported in PubChem BioAssay (NCATS).
Inconclusive results are not listed. Activity calls are given as the source filed them. The call rests on the fitted dose curve; in most records, active means well fitted curve in the direction sought with a large enough effect; inconclusive means small, poorly fitted or top-dose-only effect, or another doubt; inactive means no such curve, though single readings can be large; an effect the other way counts as inactive or inconclusive.

Assays:
[1] = molecular target: ATP-dependent 6-phosphofructokinase (Trypanosoma brucei brucei) (UniProt O15648); test: qHTS Assay to Find Inhibitors of T. brucei phosphofructokinase: hit validation (AID 492961);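 further: luminescence reports ADP formed as PFK phosphorylates fructose-6-phosphate with ATP; on the % scale 0 is the no-effect control and ±100 the full control effect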
Sequence of ATP-dependent 6-phosphofructokinase (Trypanosoma brucei brucei) (O15648 whole entry, looked up): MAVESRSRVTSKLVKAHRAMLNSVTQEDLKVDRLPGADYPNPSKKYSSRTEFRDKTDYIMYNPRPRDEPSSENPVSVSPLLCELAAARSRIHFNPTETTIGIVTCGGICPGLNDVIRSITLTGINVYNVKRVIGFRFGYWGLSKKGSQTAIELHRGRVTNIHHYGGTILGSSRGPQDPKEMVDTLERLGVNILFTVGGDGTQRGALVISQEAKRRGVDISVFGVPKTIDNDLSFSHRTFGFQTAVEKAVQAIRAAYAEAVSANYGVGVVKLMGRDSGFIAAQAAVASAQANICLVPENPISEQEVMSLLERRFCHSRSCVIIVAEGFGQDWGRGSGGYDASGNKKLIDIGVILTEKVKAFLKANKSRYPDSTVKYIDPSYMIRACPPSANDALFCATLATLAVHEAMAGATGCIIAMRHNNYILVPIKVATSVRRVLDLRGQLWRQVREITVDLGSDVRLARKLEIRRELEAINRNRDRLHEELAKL
In short: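 Reaction: 0.1 M triethanolamine pH 8.0, 5 mM MgCl2, F6P 0.5 mM, ATP 0.1 mM, PFK 1.25 nM, 45 min RT. Read-out: ADP-Glo luminescence. Analysis: concentration-response fits, classed by r2 and efficacy.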

[2] = qHTS profiling for inhibitors of Plasmodium falciparum proliferation (AID 504749); further: potency means the concentration at half of the fitted maximal effect;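 on activity, negative = inhibition: 0% = DMSO vehicle and full inhibition = artemisinin control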; on all read-outs here: nearly all actives have a fitted effect of over 60% in size; conditions: P. falciparum in erythrocytes, SYBR Green DNA, 72 h; for activity, negative = inhibition: at 28.7 µM (top of the series)
In short: (§1)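 Quantitative HTS: compounds pinned into medium, infected erythrocytes added (0.3% parasitemia, 2.5% hematocrit), 72 h culture at 37 C under 5% CO2. Saponin/Triton lysis with SYBR Green I, overnight RT, then fluorescence read.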

[3] = system: 3D7; test: as above; conditions: P. falciparum in erythrocytes, SYBR Green DNA, 72 h; series mostly up to 28.7 µM
In short: as §1

[4] = system: AA1029; test: as above; conditions: P. falciparum in erythrocytes, SYBR Green DNA, 72 h; series mostly up to 28.7 µM
In short: as §1

[5] = system: AS120; test: as above; conditions: P. falciparum in erythrocytes, SYBR Green DNA, 72 h; series mostly up to 28.7 µM
In short: as §1

[6] = system: ATS189; test: as above; conditions: P. falciparum in erythrocytes, SYBR Green DNA, 72 h; series mostly up to 28.7 µM
In short: as §1

[7] = system: CP185; test: as above; conditions: P. falciparum in erythrocytes, SYBR Green DNA, 72 h; series mostly up to 28.7 µM
In short: as §1

[8] = system: CP191; test: as above; conditions: P. falciparum in erythrocytes, SYBR Green DNA, 72 h; series mostly up to 28.7 µM
In short: as §1

[9] = system: CP211; test: as above; conditions: P. falciparum in erythrocytes, SYBR Green DNA, 72 h; series mostly up to 28.7 µM
In short: as §1

[10] = system: CP217; test: as above; conditions: P. falciparum in erythrocytes, SYBR Green DNA, 72 h; series mostly up to 28.7 µM
In short: as §1

[11] = system: CP238; test: as above; conditions: P. falciparum in erythrocytes, SYBR Green DNA, 72 h; series mostly up to 28.7 µM
In short: as §1

[12] = system: CP252; test: as above; conditions: P. falciparum in erythrocytes, SYBR Green DNA, 72 h; series mostly up to 28.7 µM
In short: as §1

[13] = system: CP262; test: as above; conditions: P. falciparum in erythrocytes, SYBR Green DNA, 72 h; series mostly up to 28.7 µM
In short: as §1

[14] = system: CP265; test: as above; conditions: P. falciparum in erythrocytes, SYBR Green DNA, 72 h; series mostly up to 28.7 µM
In short: as §1

[15] = system: CP286; test: as above; conditions: P. falciparum in erythrocytes, SYBR Green DNA, 72 h; series mostly up to 28.7 µM
In short: as §1

[16] = system: FAB9; test: as above; conditions: P. falciparum in erythrocytes, SYBR Green DNA, 72 h; series mostly up to 28.7 µM
In short: as §1

[17] = system: N140; test: as above; conditions: P. falciparum in erythrocytes, SYBR Green DNA, 72 h; series mostly up to 28.7 µM
In short: as §1

[18] = system: P94_40; test: as above; conditions: P. falciparum in erythrocytes, SYBR Green DNA, 72 h; series mostly up to 28.7 µM
In short: as §1

[19] = system: TAB109; test: as above; conditions: P. falciparum in erythrocytes, SYBR Green DNA, 72 h; series mostly up to 28.7 µM
In short: as §1

[20] = system: Dd2; test: as above; conditions: P. falciparum in erythrocytes, SYBR Green DNA, 72 h; series mostly up to 28.7 µM
In short: as §1

CCCCC(=O)O[C@]1(C(=O)CO)CCC2C3CCC4=CC(=O)CCC4(C)C3C(O)CC21C (some centres undefined)
inactive: Potency [1] | activity, negative = inhibition ([2]; parasite line A) -2.08% | activity, negative = inhibition ([2]; parasite line B) -4.71% | Potency [3] | Potency [4] | Potency [5] | Potency [6] | Potency [7] | Potency [8] | Potency [9] | Potency [10] | Potency [11] | Potency [12] | Potency [13] | Potency [14] | Potency [15] | Potency [16] | Potency [17] | Potency [18] | Potency [19]

C[C@]12C=CC(=O)N[C@@H]1CC[C@@H]1C2CC[C@]2(C)C(C(=O)Nc3cc(C(F)(F)F)ccc3C(F)(F)F)CC[C@@H]12 (some centres undefined)
inactive: Potency [1] | activity, negative = inhibition ([2]; parasite line A) -5.45% | Potency [4] | Potency [5] | Potency [6] | Potency [7] | Potency [8] | Potency [9] | Potency [10] | Potency [11] | Potency [12] | Potency [13] | Potency [14] | Potency [20] | Potency [17] | Potency [18] | Potency [19]
active: Potency ([2]; parasite line B) 11.2 µM | Potency [3] 5.62 µM | Potency [15] 6.31 µM

COc1ccc2cc1Oc1cc3c(cc1OC)CC[N+](C)(C)C3Cc1ccc(cc1)Oc1c(OC)c(OC)cc3c1C(C2)[N+](C)(C)CC3 (centres undefined)
inactive: Potency [1] | activity, negative = inhibition ([2]; parasite line A) 13.3% | activity, negative = inhibition ([2]; parasite line B) 0.155% | Potency [3] | Potency [4] | Potency [5] | Potency [6] | Potency [7] | Potency [8] | Potency [9] | Potency [10] | Potency [11] | Potency [12] | Potency [13] | Potency [14] | Potency [15] | Potency [20] | Potency [16] | Potency [17] | Potency [18] | Potency [19]

C[C@@H](O)[C@@H]1C(=O)N2C(C(=O)O)=C([C@H]3CCCO3)S[C@H]12
inactive: Potency [1] | activity, negative = inhibition ([2]; parasite line A) -3.21% | activity, negative = inhibition ([2]; parasite line B) 2.27% | Potency [3] | Potency [4] | Potency [5] | Potency [6] | Potency [7] | Potency [8] | Potency [9] | Potency [10] | Potency [11] | Potency [12] | Potency [13] | Potency [14] | Potency [15] | Potency [20] | Potency [16] | Potency [17] | Potency [18] | Potency [19]

CCC(=O)O[C@]1(C(=O)CCl)[C@@H](C)CC2C3C[C@H](F)C4=CC(=O)C=CC4(C)[C@@]3(F)C(O)CC21C (some centres undefined)
active: Potency ([2]; parasite line A) 12.6 µM | Potency ([2]; parasite line B) 11.2 µM | Potency [3] 11.2 µM | Potency [4] 8.91 µM | Potency [5] 7.94 µM | Potency [6] 10 µM | Potency [7] 11.2 µM | Potency [8] 7.94 µM | Potency [9] 9.53 µM | Potency [10] 7.94 µM | Potency [11] 8.91 µM | Potency [12] 8.91 µM | Potency [13] 9.53 µM | Potency [14] 8.91 µM | Potency [15] 10 µM | Potency [20] 7.94 µM | Potency [17] 6.31 µM | Potency [18] 8.91 µM | Potency [19] 5.01 µM
inactive: Potency [1] | Potency [16]

C[N+]12CCCC[C@@H]1CCC(=C(c1cccs1)c1cccs1)C2 (some centres undefined)
inactive: Potency [1] | Potency [13]
active: Potency ([2]; parasite line A) 10 µM | Potency ([2]; parasite line B) 12.6 µM | Potency [3] 12.6 µM | Potency [4] 8.91 µM | Potency [5] 10 µM | Potency [7] 8.91 µM | Potency [8] 8.91 µM | Potency [9] 13.5 µM | Potency [10] 7.94 µM | Potency [15] 6.31 µM | Potency [16] 11.2 µM | Potency [17] 12.6 µM | Potency [18] 7.94 µM | Potency [19] 2.51 µM

N#C/C(=C1/SCC(c2ccccc2Cl)S1)n1ccnc1 (centres undefined)
inactive: Potency [1] | activity, negative = inhibition ([2]; parasite line A) -5.78% | activity, negative = inhibition ([2]; parasite line B) -14.7% | Potency [3] | Potency [4] | Potency [6] | Potency [7] | Potency [8] | Potency [9] | Potency [10] | Potency [11] | Potency [12] | Potency [13] | Potency [14] | Potency [15] | Potency [20] | Potency [16] | Potency [18] | Potency [19]

CCCC(=O)Nc1c(I)cc(I)c(C[C@H](CC)C(=O)O)c1I
inactive: Potency [1] | activity, negative = inhibition ([2]; parasite line A) 2.81% | activity, negative = inhibition ([2]; parasite line B) -1.24% | Potency [3] | Potency [4] | Potency [5] | Potency [6] | Potency [7] | Potency [8] | Potency [9] | Potency [10] | Potency [11] | Potency [12] | Potency [13] | Potency [14] | Potency [15] | Potency [20] | Potency [16] | Potency [17] | Potency [18] | Potency [19]

CC(=O)CC(c1ccccc1)C1C(=O)Oc2ccccc2C1=O (centres undefined)
inactive: Potency [1] | activity, negative = inhibition ([2]; parasite line A) 13.7% | activity, negative = inhibition ([2]; parasite line B) 9.27% | Potency [3] | Potency [4] | Potency [5] | Potency [6] | Potency [7] | Potency [8] | Potency [9] | Potency [10] | Potency [11] | Potency [12] | Potency [13] | Potency [14] | Potency [15] | Potency [20] | Potency [16] | Potency [17] | Potency [18] | Potency [19]

CO/N=C(/C(=O)N[C@@H]1C(=O)N2C(C(=O)O)=C(CSc3nnnn3C)CS[C@H]12)c1csc(N)n1
inactive: Potency [1] | activity, negative = inhibition ([2]; parasite line A) 6.68% | activity, negative = inhibition ([2]; parasite line B) 0.88% | Potency [3] | Potency [4] | Potency [5] | Potency [6] | Potency [7] | Potency [8] | Potency [9] | Potency [10] | Potency [11] | Potency [12] | Potency [13] | Potency [14] | Potency [15] | Potency [20] | Potency [16] | Potency [17] | Potency [18] | Potency [19]

CCOC(=O)C(CCc1ccccc1)NC(C)C(=O)N1Cc2cc(OC)c(OC)cc2CC1C(=O)O (centres undefined)
active: Potency [5] 5.01 µM | Potency [17] 3.55 µM
inactive: Potency [1] | activity, negative = inhibition ([2]; parasite line A) -6.17% | activity, negative = inhibition ([2]; parasite line B) -28.7% | Potency [3] | Potency [6] | Potency [7] | Potency [8] | Potency [9] | Potency [11] | Potency [12] | Potency [13] | Potency [14] | Potency [15] | Potency [20] | Potency [16] | Potency [19]
